Consider 26 compounds from PubChem BioAssay.

One experiment has as its target Carbonic anhydrase 2 (Homo sapiens) (UniProt P00918). Kind of experiment: compounds binding carbonic anhydrase 2 – biochemical, small-molecule microarray, Alexa647-labelled CAII, profiling panel (AID 1122). The conditions noted are these: CAII-A647 binding fluorescence, higher = more signal.
`C=CCN1C(=O)[C@]2(O[C@H](CCn3cc([C@H](O)c4ccccc4)nn3)[C@@H]([Si](C)(C)c3ccc(OC)cc3)[C@@H]2C)c2ccccc21` showed a composite z-score of -0.238. For the compound `[N-]=[N+]=NCc1ccccc1[C@@H]1OC(c2ccc(OCCCO)cc2)=N[C@]1(Cc1ccccc1)C(=O)NCC(O)CO` (stereo partly specified), the composite z-score turned out to be 0.546. `COc1cc2c(cc1OC)CN(C(=O)[C@H]1[C@@H]3C(=O)O[C@@H](c4ccccc4)[C@@H](c4ccccc4)N3[C@@H](c3ccc(O)cc3)[C@]13C(=O)Nc1ccc(C#CCCO)cc13)CC2` gave a composite z-score of 0.213. For the compound `C=CCNC(=O)[C@@H]1[C@H]2C(=O)O[C@H](c3ccccc3)[C@H](c3ccccc3)N2[C@H](c2ccccc2OCCO)[C@@]12C(=O)N(C(=O)OCCOC)c1ccccc12`, the composite z-score is 0.395. `CC1(C)[C@@H]2CC(C(O)C3C=CC4C(=O)N(c5ccccc5)C(=O)C4N3Nc3ccc([N+](=O)[O-])cc3)=C[C@H]1C2` (stereo partly specified) showed a composite z-score of 0.425. In the case of `C=CCNC(=O)[C@H]1[C@@H]2C(=O)O[C@@H](c3ccccc3)[C@@H](c3ccccc3)N2[C@@H](c2ccccc2OCCO)[C@]12C(=O)Nc1ccc(C#CCC(C(=O)OC)C(=O)OC)cc12`, the composite z-score worked out at 0.251. Consider `O=C1C2C=CC(C(O)c3cc(C(F)(F)F)cc(C(F)(F)F)c3)N(n3cnnc3)C2C(=O)N1Cc1ccccc1` (stereo unspecified), for which the composite z-score stood at 0.68. Compound `COc1cc(NN2C(C(O)c3ccco3)C=CC3C(=O)N(c4ccccc4)C(=O)C32)cc(OC)c1OC` (stereo unspecified) yielded a composite z-score of 0.574. The compound `CN(C)CCCCCCNC(=O)[C@@H]1C[C@@H]2C(=O)N[C@@H](Cc3ccccc3)C(=O)N2[C@@H]1c1ccc(O)cc1` registered a composite z-score of 0.425. On the same count and under the same terms, under `CC(C)NC(=O)[C@@]1(c2ccc([N+](=O)[O-])cc2)CC(=O)N(C2CCCCC2)[C@@H]1c1ccc(CO)cc1I` stands 0.421. As to `C=CC[C@]1(C(=O)NCc2ccccc2)N=C(c2ccc(OCCCO)cc2)O[C@H]1c1ccccc1N=[N+]=[N-]`, the composite z-score amounted to 0.625.

System in another experiment: not listed separately
Kind of experiment: COS7 lysate on small-molecule microarray, probe aHis, 635 nm (AID 1123).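 Further: z-score combines 667nm fluorescence intensity with signal-to-noise per printed compound spot.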 The following applies: COS7 cell lysate, fluorescence, higher = more signal.
With `COc1ccc([C@H]2OC[C@@H]3C[C@@H](Cc4ccccc4)C(=O)N32)cc1`, the composite z-score came to 0.39. As for `COCCCNC(=O)[C@@H]1c2ccccc2C(=O)N(Cc2ccccc2Cl)[C@H]1c1ccc(CO)cc1`, the composite z-score worked out at 1.72. The same measure, in the same setting: under `O=C1C2C=CC(C(O)c3cccc4ccccc34)N(Nc3ccccc3F)C2C(=O)N1c1ccccc1` (stereo unspecified) stands 2.76. `COC(=O)[C@@]1(CCS(=O)(=O)c2ccccc2)N=C(c2ccc(OCCCO)cc2)O[C@H]1c1ccccc1CN=[N+]=[N-]` had a composite z-score of 2.4. `C=C[C@H](OC)[C@@H](OC(=O)Nc1ccc(OC)cc1)c1ccc(O)c(F)c1` came in with a composite z-score of 2.28. For the compound `C=CCC(OC(C)=O)[C@@H]1[C@@H](N(Cc2ccc(-c3ccccc3)cc2)C(=O)c2cccc3ccccc23)c2cc(OCCCO)ccc2N1C(=O)c1ccc(-c2ccccc2)cc1` (stereo partly specified), the composite z-score was found to be 1.17. Take `C=CCOC(=O)[C@H]1[C@@H]2C(=O)O[C@@H](c3ccccc3)[C@@H](c3ccccc3)N2[C@@H](c2ccc(OCCOC(=O)[C@H]3C[C@H]4C(=O)N[C@@H](CCCC[N+](C)(C)C)C(=O)N4[C@H]3c3ccc(O)cc3)cc2)[C@]12C(=O)Nc1ccc(I)cc12`: the composite z-score was determined as 0.502. `COC(=O)[C@@]1(Cc2ccc(OC)cc2)[C@@H]2C(=CC(=O)[C@H]2CC(=O)C(=O)N2CCCC2)CN1C(=O)c1ccccc1` displayed a composite z-score of 2.23. In turn, `C[C@H]1NC(=O)[C@@]23C(=O)N[C@@H](Cc4ccccc4)C2[C@H](C)[C@@]2(C)O[C@H]2C3/C=C/C/C=C\CNC(=O)[C@@H]2CCCN2C1=O` (stereo partly specified) registered a composite z-score of 0.0441. Still for that read-out and setting: then `O=C(OCc1ccccc1)C1=CCC2c3[nH]c4ccccc4c3C(=O)C1N2S(=O)(=O)c1ccccc1[N+](=O)[O-]` (stereo unspecified), with 2.61.

Take `COC(=O)[C@@]1(Cc2ccc(OC)cc2)[C@H]2c3cc(C(=O)N4CCCC4)n(Cc4ccc(C)c(F)c4F)c3C[C@H]2CN1C(=O)c1ccccc1`: the composite z-score was determined as 3.22. Regarding `C=CCOC(=O)[C@H]1[C@@H]2C(=O)O[C@@H](c3ccccc3)[C@@H](c3ccccc3)N2[C@@H](c2ccc(OCCOC(=O)[C@H]3C[C@H]4C(=O)N[C@@H](CCCCNC(C)=O)C(=O)N4[C@H]3c3cccc(OCCO)c3)cc2)[C@]12C(=O)Nc1ccccc12`, the composite z-score amounted to 2.16. Compound `CC(C)c1ccc(NN2C(C(O)c3ccc(B(O)O)cc3)C=CC3C(=O)N(c4ccccc4)C(=O)C32)cc1` (stereo unspecified) had a composite z-score of 2.32. On the same count and under the same terms, then `CCCC=C(CCC)[C@@H](NC(=O)c1cccs1)c1ccc(C(F)(F)F)cc1`, with 0.0705. Take `COc1ccc(C#Cc2ccc3c(c2)[C@]2(C(=O)N3)[C@H](C(=O)Nc3nc4ccccc4s3)[C@H]3C(=O)O[C@H](c4ccccc4)[C@H](c4ccccc4)N3[C@@H]2c2ccc(O)cc2)cc1`: the composite z-score is 2.65.
